Resorufin autofl – qHTS Assay for Spectroscopic Profiling in Resorufin Spectral Region; 59,000 tested, 0.04% active; max dye-equivalent concentration, M; Compound fluorescence, resorufin region 547/598 nm, buffer; active compounds read high
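Compounds in 100 mM Tris buffer, pH 8.0, incubated 15 min at room temperature, then read with 547 nm excitation and 598 nm emission filters. Fluorescence was converted to dye-equivalent concentration using an on-plate six-point resorufin standard curve.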
A647 fluor – qHTS Assay for Spectroscopic Profiling in A647 Spectral Region. Compound fluorescence, A647 channel (570/671 nm), Tris buffer. max dye-equivalent concentration, M. 59,000 tested, under 10 active
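Compounds pinned into 100 mM Tris pH 8.0, 15 min at room temperature, then read with 570 nm excitation/671 nm emission filters. Fluorescence normalized to an on-plate six-point Alexa 647 standard curve, giving dye-equivalent concentration per compound concentration.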
TexasRed autofl – qHTS Assay for Spectroscopic Profiling in Texas Red Spectral Region | Compound fluorescence, Texas Red channel, 547/618 nm; active compounds read high | max dye-equivalent concentration, M | 59,000 tested, 0.06% active | AID 587, 2007; in the data active = max dye-equivalent concentration above about 10 nM; inconclusive = between about 1.1 nM and that limit
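Fluorescence at ex 547/em 618 nm, normalized against an on-plate Texas Red standard series to give dye-equivalent concentration per compound concentration. Buffer 100 mM Tris, pH 8.0; 15 min RT incubation before CCD imaging.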
Fluorescein fluor – qHTS Assay for Spectroscopic Profiling in Fluorescein Spectral Region; max fluorescein-equivalent concentration, M; Compound autofluorescence, 480/540 nm, fluorescein-equivalent; active compounds read high; 59,000 tested, 0.91% active; in the data active = max fluorescein-equivalent concentration above about 10 nM; inconclusive = between about 1.1 nM and that limit
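Fluorescein stocks ranging 3 mM down to 300 nM, plus DMSO blanks, were pinned alongside compounds to build a per-plate standard curve. Buffer: 100 mM Tris, pH 8.0. Incubation 15 min, room temperature; filters 480/540 nm.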
A488 autofl – qHTS Assay for Spectroscopic Profiling in A488 Spectral Region; compound autofluorescence, A488 spectral region, dye equivalency; Compound Type: qHTS ECL - MLSMR; max dye equivalency, M; 59,000 tested, 0.1% active
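Readout is A488 dye-equivalent concentration, calibrated by a per-plate six-point Alexa 488 series. Compounds in 100 mM Tris buffer pH 8.0 were incubated 15 min at room temperature. Plates were imaged using 480 nm excitation/540 nm emission filters.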
Rhodamine fluor – qHTS Assay for Spectroscopic Profiling in Rhodamine Spectral Region; Rhodamine-region fluorescence, 547/598 nm, Tris buffer; active compounds read high; max dye-equivalent concentration, M; 59,000 tested, 0.05% active; AID 594, 2007; in the data active = max dye-equivalent concentration above about 11 nM; inconclusive = between about 1.1 nM and that limit
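Compound fluorescence in 100 mM Tris, pH 8.0, read after 15 min at room temperature with 547 nm excitation and 598 nm emission. Output is dye-equivalent concentration from an on-plate rhodamine standard series.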
Large screens that a line does not name were inactive; ! = not active in a repeat. Hits are enriched below; roughly 0.95% of the tested compounds scored in any of these assays. Unless noted, no rule for the calls is given here.

N#CC1=C(N)OC2=C(CCC/C2=C/c2ccoc2)C1c1ccoc1 (stereo unspecified)	TexasRed autofl inconclusive, Fluorescein fluor 1.4e-08M
OC[C@@H]1O[C@@H](n2cnc3c(NC4CCCC4)ncnc32)[C@@H](O)[C@H]1O	Fluorescein fluor inconclusive
CCN(CC)c1ccc2c(c1)C(=O)N(C)C2=O	TexasRed autofl inconclusive, Fluorescein fluor 1.1e-08M
COc1cc(Cn2c(N)c(C#N)c3nc4ccccc4nc32)cc(OC)c1	Fluorescein fluor inconclusive
COc1cccc2c1C(=O)c1c(O)c3c(c(O)c1C2=O)C[C@@](O)(C(C)=O)C[C@@H]3O[C@H]1C[C@H](N)[C@H](O)[C@H](C)O1	Resorufin autofl 5.9e-08M, TexasRed autofl 6.5e-08M, Fluorescein fluor 2.2e-07M, A488 autofl inconclusive, Rhodamine fluor 6.4e-08M
CCCCCCNC(=O)C(C#N)c1nc2ccccc2nc1N1CCOCC1 (stereo unspecified)	Fluorescein fluor 4.1e-07M, A488 autofl 3e-08M
CCN1CC=C2C(C#N)=C(N)C(C#N)(C#N)C(c3cc(Cl)ccc3Cl)C2C1 (stereo unspecified)	Fluorescein fluor 2.4e-08M
Cn1ccnc1SCC(=O)c1cc2ccccc2o1	none
CN(C)c1ccc(N=Cc2nc(-c3ccccc3)oc2O)cc1	Fluorescein fluor 4.5e-08M, A488 autofl inconclusive
CCNc1ncc2nc(-c3ccc(Cl)cc3)c(=O)n(C3CC3)c2n1	none
CCOc1cccc2cc(C(=O)N3CCc4ccccc43)c(=O)oc12	Resorufin autofl inconclusive, TexasRed autofl 2.3e-08M, Fluorescein fluor inconclusive, Rhodamine fluor 1.1e-08M
Cc1ccc(C(=O)O[C@@H](C(=O)O)[C@@H](OC(=O)c2ccc(C)cc2)C(=O)O)cc1 (tested in a mixture with another compound)	Fluorescein fluor inconclusive
CC(C)N1CC2=C(OC(N)=C(C#N)C2c2cccnc2)/C(=C/c2cccnc2)C1 (stereo unspecified)	TexasRed autofl 1.3e-08M, Fluorescein fluor inconclusive
C[n+]1cc2c3c(ccc2c2ccc4cc5c(cc4c21)OCO5)OCO3	Fluorescein fluor 3e-08M, A488 autofl inconclusive, Rhodamine fluor inconclusive
CC(=O)Nc1ccc(N=Cc2nc(-c3ccc(C)cc3)oc2O)cc1	Fluorescein fluor 1.58e-08M
COC(=O)N1CCC2(CC1)CN(c1cccc(-c3ccccc3)c1)C2	none
CCCCOc1ccc(-c2c(C#N)c(N)nc(SCC(N)=O)c2C#N)cc1	TexasRed autofl inconclusive, Fluorescein fluor 1e-08M, Rhodamine fluor inconclusive
COC(=O)C1=C(C)NC(C)=C(C(=O)OC(C)C)[C@H]1c1cccc2nonc12	Fluorescein fluor 1.2e-08M
COCCn1c(=O)c(C)nc2cnc(Nc3cccc(OC)c3)nc21	none
N[C@H](CS(=O)O)C(=O)O	TexasRed autofl inconclusive
COc1cc(OC)c(/C=C2/C(=O)Nc3ccccc32)c(OC)c1	Fluorescein fluor inconclusive
COc1c2c(nc3ccccc13)O[C@@H]([C@@](C)(O)CO)C2	TexasRed autofl inconclusive
C=CCN1C(=O)C2(c3ccccc31)C1CCCC=C1C(C#N)=C(N)C2(C#N)C#N (stereo unspecified)	none
Cc1ccc(S(=O)(=O)c2cc3c(=O)n4ccccc4nc3n(Cc3ccco3)c2=N)cc1C	Fluorescein fluor 1.2e-08M
O=C(O)[C@@H]1CCCN[C@H]1C(=O)O	TexasRed autofl inconclusive
COc1cccc(NS(=O)(=O)c2ccc3c(c2)n(C)c(=O)c(=O)n3C)c1	none
CN(C)c1ncc2nc(-c3cccs3)c(=O)n(C3CC3)c2n1	Fluorescein fluor 1.5e-08M
COc1cccc2cc(C(=O)N3CCc4ccccc43)c(=O)oc12	none
CCOc1ccc(C2C(C#N)=C(N)SC(N)=C2C#N)cc1OC	Fluorescein fluor inconclusive
CN1[C@@H]2CC(OC(=O)[C@@H](CO)c3ccccc3)C[C@H]1[C@H]1O[C@H]12 (stereo partly specified)	Fluorescein fluor inconclusive
NCCN1C(=O)c2ccccc2[C@@]1(O)c1ccc(Cl)cc1	none
CN(C)c1ccc(-c2cncnc2Nc2ccccc2)cc1	Fluorescein fluor inconclusive
CC(=O)N1C(=O)C(=C2C=C(C)OC(C)=C2)c2ccccc21	Fluorescein fluor 2.26e-07M, A488 autofl 1.28e-08M
CCOc1cc(-c2ccc(N)c(OCC)c2)ccc1N	Fluorescein fluor 9.8e-08M, A488 autofl inconclusive
N#CC1=C(N)Oc2n[nH]c(-c3cccs3)c2C1c1ccco1 (stereo unspecified)	Resorufin autofl inconclusive, TexasRed autofl inconclusive, Fluorescein fluor 1.01e-07M, A488 autofl inconclusive, Rhodamine fluor inconclusive
COc1ccccc1NC(=O)c1sc2nc(-c3ccco3)ccc2c1N	none
CN1/C(=C\C(=O)COC(=O)Cn2nnc(-c3ccccc3)n2)C(C)(C)c2ccccc21	Resorufin autofl inconclusive, TexasRed autofl 2.2e-08M, Fluorescein fluor inconclusive, Rhodamine fluor inconclusive
CCN1CC2=C(OC(N)=C(C#N)C2c2ccccc2)/C(=C\c2ccccc2)C1 (stereo unspecified)	none
COC(=O)c1ccc2c(c1)SC1=C(CCCC1=O)N2	Resorufin autofl 1.9e-08M, TexasRed autofl 2.1e-08M, Fluorescein fluor 5.3e-08M, A488 autofl inconclusive, Rhodamine fluor 2e-08M
CCN(CC)c1nc2ccccc2nc1C(C#N)C(=O)NCCCOC (stereo unspecified)	Fluorescein fluor inconclusive
O=C1CCN2C=Nc3cccc4ccc1c2c34	Fluorescein fluor 2.8e-06M, A488 autofl 1.5e-07M
CCn1c(CSc2nccn2C)nc2cc(C(=O)O)ccc21	Resorufin autofl 1.1e-08M, TexasRed autofl 2.7e-08M, Fluorescein fluor 1.1e-08M, Rhodamine fluor 1.7e-08M
COc1cc(OC)cc([C@H](CNc2ncnc3c2ncn3[C@@H]2O[C@@H](CO)[C@H](O)[C@@H]2O)c2ccccc2C)c1	Fluorescein fluor inconclusive
Cc1cccc(-n2c(O)c(C=Nc3ccc4c(c3)OCO4)c3ccccc3c2=O)n1	Fluorescein fluor 5.8e-08M, A488 autofl inconclusive
CC(=O)[C@@H]1[C@H]2[C@@H](C(=O)[C@H]3OC[C@H]2O3)[C@@H]2C=Cc3ccccc3N12	TexasRed autofl inconclusive, Fluorescein fluor 1.1e-08M
